From PubChem BioAssay AID690 (Sanford-Burnham Center for Chemical Genomics, 2007)
Screen size: about 96,000 compounds; about 80 (0.08%) were called active. The rule behind the calls is not given here. A selection follows. Measured potencies and affinities stand elsewhere.

biological target: Alkaline phosphatase, placental type (Homo sapiens) (UniProt P05187); assay: PLAP enzyme inhibitors, biochemical, luminescence, HTS (AID 690); conditions: purified PLAP, luminescent substrate; at 20 µM; stronger effect = higher value
Sequence (P05187 whole entry, looked up): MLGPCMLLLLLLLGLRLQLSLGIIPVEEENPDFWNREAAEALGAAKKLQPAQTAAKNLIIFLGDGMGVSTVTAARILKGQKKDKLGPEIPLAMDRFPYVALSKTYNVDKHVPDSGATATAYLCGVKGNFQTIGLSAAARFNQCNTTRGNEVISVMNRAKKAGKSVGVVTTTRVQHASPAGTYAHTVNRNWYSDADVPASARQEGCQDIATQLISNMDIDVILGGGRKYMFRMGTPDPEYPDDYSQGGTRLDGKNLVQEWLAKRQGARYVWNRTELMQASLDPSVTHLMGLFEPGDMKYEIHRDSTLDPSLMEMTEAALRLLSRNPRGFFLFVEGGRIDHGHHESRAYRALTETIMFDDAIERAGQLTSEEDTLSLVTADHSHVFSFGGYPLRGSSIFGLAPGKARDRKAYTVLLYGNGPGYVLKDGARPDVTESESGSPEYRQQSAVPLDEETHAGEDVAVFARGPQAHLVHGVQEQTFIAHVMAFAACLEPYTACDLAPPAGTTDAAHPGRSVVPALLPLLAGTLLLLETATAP

inhibition, inactive:
CCOc1ccc(NC(N)=O)cc1OCC 13.6%
O=P(O)(O)c1ccccc1OCCCCCOc1ccccc1P(=O)(O)O 21.2%
O=P(O)(O)c1ccccc1OCCOCCOc1ccccc1P(=O)(O)O 17.4%
CSC1=C(C#N)C(c2ccccc2C)C(C#N)=C(N)N1 (stereo not drawn) 17.9%
O=C(NC(Cc1ccc(F)cc1)C(=O)O)c1ccccc1 (stereo not drawn) -2.2%
Cc1cc(C)n2nc(SCc3nnc(SCc4ccccc4)s3)nc2n1 -20.5%
COC(=O)c1cc(NC(=O)C2COc3ccccc3O2)ccc1Cl (stereo not drawn) 28.8%
Cc1c(NC(=O)C(C)OC(=O)CNC(=O)c2ccccc2)c(=O)n(-c2ccccc2)n1C (stereo not drawn) 5.2%
Cc1ccc(C(=O)CSc2nc3ccccc3c(=O)[nH]2)cc1 -27.5%
CC(C)(C)c1ccc(C(=O)CSc2nc3ccccc3c(=O)[nH]2)cc1 -9.7%
O=C(CSc1n[nH]c(-c2ccncc2)n1)c1ccccc1 7.6%
O=C(CSc1n[nH]c(-c2ccccc2)n1)c1ccccc1 -11.7%
COc1ccc(Cn2c(CCC(=O)Nc3ccc(CC#N)cc3)nc3cccnc32)cc1 11.1%
O=C(C[n+]1ccc(C(=O)N/N=C/c2ccc(O)cc2)cc1)c1ccccc1 23.2%
O=C(C[n+]1ccc(C(=O)N/N=C/c2ccc(OCc3ccccc3)cc2)cc1)c1ccccc1 41.8%
CC(=O)NC1C(=O)N=C(SCC(=O)NC(C)c2ccccc2)NC1=O (stereo not drawn) -18.8%
C=CCNS(=O)(=O)CC12CCC(CC1=O)C2(C)C (stereo not drawn) 4.8%
O=C(Nc1cc(N2CCOCC2)ncn1)Nc1cccc2ccccc12 14.5%
O=C(NC1(C(F)(F)F)Oc2ccccc2O1)N1CCCC1 -7.5%
O=C(Nc1cc(N2CCOCC2)ncn1)c1ccccc1 1.3%
CCOC(=O)Cc1csc(NC(=O)NC2(C(F)(F)F)Oc3ccc(Cl)cc3O2)n1 (stereo not drawn) 30.3%
CC(=O)OC(C)(C)C#CCN1CCCC1 24.5%
CC(=O)N1CCN(C(=S)c2ccc([N+](=O)[O-])cc2)CC1 12.8%
Cc1[nH]c2ccccc2c1C(=O)/C=C/c1ccccc1 10.6%
Cc1[nH]c2ccccc2c1/C=N/n1cnnc1 7.5%
Cc1nn(CC(O)Cn2cnc3c2c(=O)n(C)c(=O)n3C)c(C)c1Br (stereo not drawn) -1.6%
CCOc1cccc(-c2nc(C(N)=O)c3[nH]c(=O)n(-c4cccc(Cl)c4)c3n2)c1O -27.5%
COc1cccc(OCCNc2cc(N3CCCCC3)ccc2[N+](=O)[O-])c1 -2.3%
COc1ccc(OCCNc2cc(Cl)ccc2[N+](=O)[O-])cc1 4.1%
CCC(=O)NCCc1nc2cc(NC(=O)c3ccccc3OC)ccc2n1C -60.5%
CCOC(=O)c1c(C)n(CC(COC(C)=O)OC(C)=O)c2ccc(OC(C)=O)cc12 (stereo not drawn) -45.7%
CCCCN(CCCC)S(=O)(=O)c1ccc(C(=O)Nc2nnc(CSC)o2)cc1 -15.3%
c1ccc([C@H]2CC3C[C@@H](c4ccccc4)N2O3)cc1 -8.8%
O=C(NC1CCCCCC1)c1nc2ncccn2n1 2.9%
CCOc1cc(/C=C2\CCC/C(=C\c3cc(Cl)c(O)c(OCC)c3)C2=O)cc(Cl)c1O 26.7%
COc1cc(/C=N/N(C)c2ccccc2)cc(Cl)c1O 5.2%
N#CC(/C(=N/S(=O)(=O)c1cccs1)c1ccccc1)c1nc2ccccc2[nH]1 (stereo not drawn) -67.4%
O=C(Nc1ccc(Br)cc1)c1cnccn1 -8.2%
Cc1nc2c(cc(Oc3ccc(S(=O)(=O)N4CCOCC4)cn3)c3ccsc32)s1 -48.6%
CN(C)C(C(=O)NC1CCCCC1)c1ccc(Cl)cc1 (stereo not drawn) -18%
O=C(Nc1ccc2c(c1)OCCO2)C1c2ccccc2C(=O)N2CCc3ccccc3C12 (stereo not drawn) 14.8%
Clc1cccc(Cl)c1/C=C/c1nc2ccccc2[nH]1 14.1%
Clc1ccc(/C=C/c2nc3ccccc3[nH]2)cc1 4.3%
Clc1nc(-c2n[nH]nc2Cl)n[nH]1 14.3%
Nc1nnc(-c2cc3ccccc3oc2=O)s1 3.8%
CNc1nnc(-c2cc3cc(Cl)ccc3oc2=O)s1 -24.2%
CC1(C)Cc2c(sc3nc4n(c(=N)c23)CCC4)CO1 -9.9%
CC1(C)Cc2c(sc3nc4n(c(=O)c23)CCC4)CO1 -3.1%
CCCN1C(=O)NC2(O)C(=O)c3ccccc3C12O (stereo not drawn) 0.4%
C=CCOC(=O)C1=C(C)NC2(O)c3ccccc3C(=O)C12O (stereo not drawn) 10.9%
CCSc1nc2c(c(=O)n1CC)SC(C)C2 (stereo not drawn) -16%
Cn1c(=O)c2c(nc(NCCNC(=O)c3ccco3)n2Cc2ccc(Cl)cc2Cl)n(C)c1=O 6.4%
CN1/C(=C\C(=O)c2ccco2)C(C)(C)c2ccccc21 3.8%
CN1/C(=C/C=N/n2cnnc2)C(C)(C)c2ccccc21 16.4%
C=CCn1c(Cc2csc(N)n2)nnc1SCC(=O)Nc1ccccc1C(F)(F)F 21.5%
CC(=O)Oc1ccc2c(C)cc(=O)oc2c1 24.6%
CC(=O)c1cc2c(C)cc(=O)oc2cc1O 15.2%
CCOC(=O)C(C)n1cnc2c(cnn2-c2ccc(Cl)cc2)c1=O (stereo not drawn) 1.3%
CCc1nnc(NC(=O)c2ccc(S(=O)(=O)N3CCCCCC3)cc2)s1 -15.9%
COc1ccc(C(c2nnnn2C2CCCC2)N2CCC(C(N)=O)CC2)c(OC)c1 (stereo not drawn) -65.7%
Cc1cc([N+](=O)[O-])ccc1NCc1ccccc1 47.4%
COc1ccc(CNc2cc([N+](=O)[O-])ccc2OC)cc1 31.1%
Cc1cc(-c2nc3ncccc3o2)ccc1NC(=O)CC(C)C -19.3%
CSc1cccc(NC(=O)/C=C/c2ccc(Cl)cc2)c1 20.8%
CSc1cccc(NC(=O)Nc2ccccc2)c1 2.1%
CCS(=O)(=O)n1nc(-c2ccc(C)cc2)nc1N 13.8%
CCN1C(=O)C(O)(CC(=O)/C=C/C=C/c2ccccc2)c2ccccc21 (stereo not drawn) -9.7%
CCCN1C(=O)/C(=C/C=C2\N(CC)c3ccccc3C2(C)C)SC1=S 22.7%
Cn1c(=O)oc2cc(S(=O)(=O)N3CCC(C(=O)N4CCc5ccccc5C4)CC3)ccc21 12.8%
Cc1ccc(NC(=S)NCCC(c2ccccc2)c2ccccc2)c(C)c1 -44%
O=C1CC(SCCc2nc3ccccc3[nH]2)C(=O)N1c1ccc(Cl)cc1 (stereo not drawn) -15.3%
COc1ccc(C2=C(C=Nc3c(C)n(C)n(-c4ccccc4)c3=O)C(c3ccccc3C)c3ccccc3O2)cc1OC (stereo not drawn) -61%
Cc1ccc(NC(=O)CCn2cccc2)cc1C 5.5%
O=C(CSc1nc2ccccc2s1)N1c2ccccc2Sc2ccc(Cl)cc21 9.1%
O=c1oc2ccccc2n1CSc1nc2ccccc2s1 46.4%
CCOc1ccc(C(CCc2ccccc2)NC(=O)c2ccccc2OC)cc1OCC (stereo not drawn) -15.5%
CS(=O)(=O)N1CCN(c2nc3ccccc3s2)CC1 2.4%
COc1ccc(NC(=O)/C(C#N)=C/c2ccc(Br)o2)cc1 -0.4%
COc1cc(/C=C(\C#N)C(=O)Nc2ccc(SC(F)F)cc2)cc(OC)c1OC -62%
C/C(=N\Nc1nc(N)cc(Cl)n1)c1cccc([N+](=O)[O-])c1 -13.2%
CCc1ccc(/C(C)=N\Nc2ccc([N+](=O)[O-])cc2)cc1 26.2%
COCCNC(=O)C(c1cccc(OC)c1)N(C(=O)Cn1nnc2ccccc21)c1cccnc1 (stereo not drawn) -24%
CCOc1ccccc1C(=O)Nc1ccc(S(=O)(=O)N2CCOCC2)cc1 -60.6%
CCOc1ccc(Cl)cc1/C=N/O 10.1%
O/N=C/c1cc(Cl)ccc1OCc1ccccc1Cl 0%
COc1cccc(C(=O)NCCC2=CCCCC2)c1 8.1%
COc1cc(/C=N/NC(N)=S)ccc1OCC(=O)Nc1ccc(C)c(C)c1 4.4%
CN1c2ccccc2C(C)(C)C12C=Nc1c(ccc3ccccc13)O2 (stereo not drawn) 0.3%
CN1c2ccccc2C(C)(C)C12C=Cc1cc(O)ccc1O2 (stereo not drawn) 27.8%
CC1=NN(C(=O)Cc2ccc([N+](=O)[O-])cc2)C(O)(c2ccccc2)C1 (stereo not drawn) -32.3%
CCOc1ccc(-c2nnc3sc(COc4ccccc4)nn23)cc1 8.3%
CCOc1ccc(-c2nnc3sc(COc4ccc(C)cc4)nn23)cc1 -25.7%
CCN(CC)S(=O)(=O)c1cc([N+](=O)[O-])ccc1NNC(=O)Nc1ccc(Cl)c(Cl)c1 -23.2%
Cc1cc(-c2nnc(SCC(=O)N3C(C)CCCC3C)o2)no1 (stereo not drawn) 0.5%
CCOC(=O)C1=C(O)/C(=C/c2cc(OC)c(OC)c(OC)c2)N=C1C -30.7%
CCOC(=O)C1=C(O)/C(=C\c2ccc(OC)c(OC)c2)N=C1C -24.6%
Cc1nn(-c2ccccc2)c(C)c1CCC(=O)O -21.2%
Cc1cc2cc(CN(CCCO)S(=O)(=O)c3cccc4nsnc34)c(=O)[nH]c2cc1C -57.9%
